High-throughput results (PubChem BioAssay)
TRPV1 agonist: agonists of human vanilloid receptor 1 (TRPV1); Q8NER1; TRPV1-expressing cells, Fluo-8 calcium influx, agonist mode; activation, % at 8.33 µM; 320,000 compounds, 0.19% hits; AID 540275; in the data active = activation above about 80%; inconclusive = between about 30% and that limit; note: 0% is about no effect
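TRPV1-expressing cells were cultured overnight at 35.5C and loaded with Fluo-8 calcium dye for 40 to 90 min at room temperature. After a 10 s baseline, compound was added and calcium influx was read kinetically for 3 min (ex 480/em 520 nm).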
TRPV1 PAM: human TRPV1 potentiation; potentiation, % at 8.33 µM; Q8NER1; 320,000 compounds, 0.02% hits; AID 540277; TRPV1-expressing cells, Fluo-8 calcium influx, capsaicin EC20 potentiation; in the data active = potentiation above about 80%; inconclusive = between about 30% and that limit; note: 0% is about no effect
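TRPV1-expressing cells were cultured overnight at 35.5C and loaded with Fluo-8 calcium dye for 40 to 90 min at room temperature. After a 10 s baseline, compound was added and calcium influx was read kinetically for 3 min (ex 480/em 520 nm).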
S-ASM inh: blocks human secretory acid sphingomyelinase. P17405. Potency, µM (series often up to 57.5 µM), for inactives: top-dose activity change, negative = inhibition, most hits filed as inhibitors. AID 504937. 340,000 compounds, 0.006% hits. placental ASM, HMU-PC fluorogenic substrate, 60 min; note: potency is the fitted concentration of half-maximal effect
Target sequence (P17405 47-631 limits assumed): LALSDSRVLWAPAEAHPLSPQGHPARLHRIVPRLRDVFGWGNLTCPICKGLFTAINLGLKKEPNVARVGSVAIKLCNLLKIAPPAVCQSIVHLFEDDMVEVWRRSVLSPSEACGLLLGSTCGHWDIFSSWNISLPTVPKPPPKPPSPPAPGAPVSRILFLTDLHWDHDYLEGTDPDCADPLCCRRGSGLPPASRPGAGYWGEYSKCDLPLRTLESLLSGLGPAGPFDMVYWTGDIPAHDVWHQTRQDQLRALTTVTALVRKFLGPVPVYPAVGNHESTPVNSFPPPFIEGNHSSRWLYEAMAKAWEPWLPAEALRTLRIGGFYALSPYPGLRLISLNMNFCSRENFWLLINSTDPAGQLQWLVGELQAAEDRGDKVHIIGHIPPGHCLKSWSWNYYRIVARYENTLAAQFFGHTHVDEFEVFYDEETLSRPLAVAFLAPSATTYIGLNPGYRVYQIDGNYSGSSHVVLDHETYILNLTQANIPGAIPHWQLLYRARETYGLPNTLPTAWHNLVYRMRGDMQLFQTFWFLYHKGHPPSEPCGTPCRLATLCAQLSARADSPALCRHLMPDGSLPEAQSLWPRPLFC
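Human placenta-derived ASM enzyme was preincubated with compound for 10 minutes at room temperature, then given fluorogenic substrate HMU-PC0 (9 uM final) for 60 minutes at 37 °C; a pH 10 stop preceded fluorescence reading at Ex 386/Em 447 nm.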
A-T KAP1 phos: candidate therapy for ataxia-telangiectasia. F2112 A-T fibroblasts, KAP-1 phosphorylation AlphaLISA; neocarzinostatin DNA damage 30 min before lysis. Potency, µM (series often up to 57.5 µM), without a hit: at the top dose activation, actives largely listed as activators. 320,000 compounds, 0.19% hits. AID 485349; note: potency is the fitted concentration of half-maximal effect; % of control where 0% means no effect; nearly all actives have a fitted effect of over 45% in size
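hTERT-immortalized A-T patient fibroblasts (F2112), 500 cells/well in OPTI-MEM, 1% FBS, got compounds for 60 min, then NCS for 30 min at 37C. Lysates were then assayed for phospho-KAP-1 by AlphaLISA (anti-pKAP1 donor, anti-KAP1 acceptor beads), 6 hr at 25C.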
PTAP TSG101 blk: blocks PTAP/TSG101 interaction to inhibit HIV-1 budding. Q99816. Fluorescence polarization, FITC-PTAP peptide / Tsg101 binding. Potency, µM (top dose mostly 115 µM), inactives show at the highest dose activity change, negative = inhibition, hits mostly inhibitors. 340,000 tested, under 10 active. AID 493005; active = well fitted inhibition curve with a large enough effect in the main read-out, with a control signal flat, not every such curve was filed as active; inconclusive = small, poorly fitted or top-dose-only effect, or effect the other way, or a change in a side signal; inactive = no such curve, though single readings can be large or run the other way; note: potency is the fitted concentration of half-maximal effect; % of control where 0% means no effect
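Fluorescence polarization binding of Tsg101 binding domain (10 uM final) to FITC-labeled PTAP peptide (50 nM final) in HEPES pH 7.5 buffer with NaCl, Tween 20, EDTA, TCEP. Compounds added before peptide; binding 20 min at RT.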
* hit, by the source's call; i = inactive; u = inconclusive; x = not tested or not shown; [ ] = another dose, or the depositor's remark. The list is not random: actives were taken first. Their share in the collection is about 0.37%. Unless noted, calls come from the whole dose curve; as a rule, active = well fitted curve in the direction sought with a large enough effect; inconclusive = small, poorly fitted or top-dose-only effect, or another doubt; inactive = no such curve, though single readings can be large; an effect the other way counts as inactive or inconclusive.

SMILES	TRPV1 agonist	TRPV1 PAM	S-ASM inh	A-T KAP1 phos	PTAP TSG101 blk
CCN(CC)c1ccc(C(=O)Nc2ccccc2)cc1[N+](=O)[O-]	81.9*	-12.9	-10.3%	-8.4%	-2.8%
Cc1ccc(C[C@H](C(=O)O)N2C(=O)c3ccc(C(=O)O)cc3C2=O)c(C)c1	x	x	x	6.0%	x
COc1ccc(NC(=O)c2ccc3nc(C)sc3c2)cc1	8.1	-9.4	3.1%	1.6%	-8.7%
COc1ccc(CCNCC(=O)Nc2ccc(OC(F)(F)F)cc2)cc1OC	u	-7.1	-0.9%	-8.9%	-3.4%
COC(=O)c1cc(NC(=O)Cc2ccccc2[N+](=O)[O-])cc(C(=O)OC)c1	83.0*	-8.5	-1.4%	-0.3%	-5.9%
N#Cc1ccc(/C=C\c2nccc3c2[nH]c2ccccc23)cc1	90.1*	-1.8	i	31.9%	u
COc1ccc2nc(C)cc(Sc3nc4ccccc4s3)c2c1	u	-6.0	-5.4%	22.4µM*	-3.7%
COc1ccc(NC(=O)c2ccc3c(c2)N(C)CCS3)cc1	96.6*	-27.5	30.3%	-3.4%	2.4%
Cc1cc2c(c(=O)n1-c1ccccc1)C1O[C@](c3ccsc3)(Cc3ccccc31)O2	i	i	x	2.6%[11.5 µM]	x
CCC(C)NC(=O)CSc1nc2cc3c(cc2c(=O)n1Cc1ccc(C(=O)NCCc2ccc(OC)c(OC)c2)cc1)OCO3 (stereo not drawn)	0.5	12.5	x	x	x
O=C(Cc1ccc(F)cc1)Nc1nc(-c2ccc(F)cc2)cs1	104.2*	-30.8	-7.1%	5.2%	-1.0%
O=C(Cc1cccs1)Nc1nc2c(ccc3ccccc32)s1	80.6*	-4.5	u	29.8%	-4.6%
O/N=C/C1=C(Cl)c2ccccc2CC1	1.4	-8.0	15.3%	-2.5%	-1.6%
O=C(Nc1cccc([N+](=O)[O-])c1)c1ccc(-c2ccccc2)cc1	86.9*	16.7	3.1%	-5.5%	-1.3%
CCOc1nc(-c2ccccc2O)nc2ccccc12	1.8	0.6	-12.5%	7.0%	-5.0%
Fc1ccc(CN2CC[C@H]3C=CCc4cccc(c43)C2)cc1	4.0	-6.3	8.3%	u	-0.3%
Cc1cc(=O)[nH]c(SCC(=O)NC2CCCCC2)n1	-3.0	12.3	2.1%	17.4%	-12.8%
CC(C)C[C@H](N)c1nnc(SCc2ccc(Cl)cc2)o1	-3.9	15.8	3.1%	39.8µM*	-2.3%
Cc1ccc(C(C)C)c(OCC(=O)N/N=C/c2ccc(S(=O)(=O)O)o2)c1	-1.1	29.1	11.8%	14.1µM*	0.0%
CC(C)(C)CC(C)(C)c1ccc(OCC(=O)N/N=C/c2ccc(S(=O)(=O)O)o2)cc1	-6.0	19.4	4.2%	0.0%	1.0%
O=[N+]([O-])c1cc([N+](=O)[O-])c(Oc2c(F)ccc(F)c2F)cc1NN1CCCCC1	80.2*	8.1	-1.8%	-4.5%	-0.1%
CC(=O)Nc1cccc(Nc2nc(-c3ccccc3F)nc3ccccc23)c1	96.2*	-15.2	-1.9%	15.9%	-1.1%
CC1CCN(CC(=O)Nc2cccc([N+](=O)[O-])c2)CC1	1.2	-9.8	-0.1%	8.2%	0.7%
COc1cc(-c2nc3ccc(C)cn3c2NCc2ccccc2)ccc1-c1cccc(Cl)c1	x	x	378.1%	u	-0.9%
CCCCc1nc(N2CCN(C(=O)c3ccco3)CC2)c(C#N)c2c1CCCC2	86.4*	-26.7	0.0%	13.8%	-2.5%
SMILES	TRPV1 agonist	TRPV1 PAM	S-ASM inh	A-T KAP1 phos	PTAP TSG101 blk
Nc1cc(C(F)(F)F)ccc1S(=O)(=O)Nc1cccc2c1NCCC2	-1.6	-8.5	x	x	x
COc1ccc(NC(=O)c2ccc3ncsc3c2)cc1	91.8*	-11.5	6.2%	22.7%	-3.9%
O=C(NCCc1ccc(Cl)cc1)c1cccs1	81.5*	-12.9	2.6%	2.4%	0.5%
C=C(C(=O)c1ccccc1)C(C)C(=C)C(=O)c1ccccc1	10.6	-7.7	-0.2%	28.2µM*	-10.7%
CCC(C)NC(=O)c1cn(CCOC)c(=O)c2c1c1ccccc1n2C (stereo not drawn)	-0.1	10.0	8.1%	8.91µM*	-0.7%
O=C1OC(c2ccccc2)=N/C1=C\N1CCCCC1	u	-11.7	1.4%	4.6%	-8.8%
